LYPLA2 inh – LYPLA2 (human) inhibition in PME1 counter-screen. O95372. recombinant LYPLA2, FP-Rh probe fluorescence polarization. inhibition, % at 5.9 µM. 320,000 compounds, 0.38% hits;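 active means inhibition above the screen-wide mean plus 3 SD, limit set per campaign, cut at about 26% in these data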
pPAFAH FP inh – inhibitors of human plasma PAF acetylhydrolase (pPAFAH) | AID 463082 | recombinant pPAFAH, FP-rhodamine probe fluorescence polarization | 330,000 compounds, 1.5% hits | inhibition, % at 3.39 µM | Q13093;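 active means inhibition above the mean inhibition across the screen plus 3 SD, cut at about 25% in these data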;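 further: inhibitors block binding of the rhodamine activity-based probe so polarization drops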
LYPLA1 inh – counter-screen for PME1 inhibitors: inhibitors of human LYPLA1. 320,000 compounds, 0.16% hits. O75608. AID 2174. inhibition, % at 5.9 µM. recombinant LYPLA1, FP-Rh probe fluorescence polarization;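 active means inhibition above the mean of all tested compounds plus 3 SD, set per campaign, cut at about 14% in these data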;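 further: inhibitors block serine hydrolase probe labeling of LYPLA1 so polarization falls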
PAFAH2 inh – inhibitors of human PAFAH2; recombinant PAFAH2, FP-rhodamine activity probe, fluorescence polarization; inhibition, % at 3.39 µM; 340,000 compounds, 0.99% hits;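 active means inhibition above the mean over all tested compounds plus 3 SD, cut at about 30% in these data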;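 further: inhibitors block probe labeling of enzyme so polarization drops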
PAFAH1B3 inh – blocks human PAF acetylhydrolase 1B catalytic subunit 3. Q15102. recombinant PAFAH1B3, FP-rhodamine probe, fluorescence polarization. inhibition, % at 3.39 µM. 340,000 compounds, 0.28% hits. AID 492972;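 active means inhibition above the screen-wide average of all tested compounds plus 3 SD, cut at about 25% in these data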
Target sequence (Q15102 whole entry, looked up): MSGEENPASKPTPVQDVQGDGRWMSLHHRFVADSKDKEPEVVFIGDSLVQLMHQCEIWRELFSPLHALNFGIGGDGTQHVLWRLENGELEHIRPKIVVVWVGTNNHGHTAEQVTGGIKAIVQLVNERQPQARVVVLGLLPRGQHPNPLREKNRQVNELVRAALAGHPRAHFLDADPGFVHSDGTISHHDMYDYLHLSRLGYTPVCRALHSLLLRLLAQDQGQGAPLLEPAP
PAFAH1B2 inh – PAFAH1B2 (human) inhibition. P68402. recombinant PAFAH1B2, FP-rhodamine activity probe, fluorescence polarization. inhibition, % at 3.39 µM. 340,000 compounds, 1.2% hits. AID 492953;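 active means inhibition above the mean of all tested compounds plus 3 SD, cut at about 24% in these data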
Target sequence (P68402 whole entry, looked up): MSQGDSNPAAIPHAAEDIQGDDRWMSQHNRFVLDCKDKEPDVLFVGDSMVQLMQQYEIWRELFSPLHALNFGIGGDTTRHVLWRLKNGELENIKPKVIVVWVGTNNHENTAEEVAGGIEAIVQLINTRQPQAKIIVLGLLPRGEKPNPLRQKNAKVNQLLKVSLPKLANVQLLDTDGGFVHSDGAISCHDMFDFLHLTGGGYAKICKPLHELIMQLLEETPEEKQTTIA
pPAFAH confirm – pPAFAH (human) inhibition, confirmed; shares compounds with pPAFAH FP inh; inhibition, % at 3.39 µM; recombinant pPAFAH, FP-Rh probe fluorescence polarization; 2,300 compounds, 72% hits;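 active means mean inhibition of the triplicate above the hit cutoff set for the earlier primary screen, cut at about 25% in these data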
Large screens that a line does not name were inactive (follow-up assays come after a bar, where shown). This is a sample that favours compounds with a hit; in the whole collection about 2.9% have one here.

CCN(C(=O)C(C)N1C(=O)/C(=C/c2ccco2)SC1=S)C1CCS(=O)(=O)C1 (stereo unspecified)	pPAFAH FP inh 44.4 | pPAFAH confirm inactive
COc1ccccc1-c1ccc(/C=C2/C=C(C)OC2=O)o1	none
O=C(NCCc1ccc(Cl)cc1)C1CCC(=O)N(C2CCCCCC2)C1 (stereo unspecified)	none
COC(=O)/C(=C/Nc1ccc(O)cc1)[N+](=O)[O-]	pPAFAH FP inh 37.4 | pPAFAH confirm inactive
COc1ccc(COC(=O)c2cc([N+](=O)[O-])ccc2N2CCOCC2)cc1F	pPAFAH FP inh 43.5 | pPAFAH confirm inactive
COc1ccc(S(=O)(=O)Nc2c(C(=O)O)[nH]c3ccccc23)c(OC)c1	pPAFAH FP inh 51.0 | pPAFAH confirm inactive
O=c1cc(-c2ccc(O)cc2)oc2c(-c3c(O)cc(O)c4c(=O)cc(-c5ccc(O)cc5)oc34)c(O)cc(O)c12	pPAFAH FP inh 62.7, PAFAH2 inh 57.3, PAFAH1B3 inh 55.8, PAFAH1B2 inh 39.5 (no result: LYPLA2 inh, LYPLA1 inh) | pPAFAH confirm 68.2
O=S(=O)(Nc1nc2ccccc2nc1Nc1ccc2c(c1)OCCO2)c1cccs1	pPAFAH FP inh 48.9 | pPAFAH confirm 48.7
CC(=O)NC(=S)NNC(=O)CCc1ccccc1	none
O=C1/C(=C/C=C/c2ccco2)SC(=S)N1NS(=O)(=O)c1ccccc1	pPAFAH FP inh 74.4, PAFAH2 inh 67.5, PAFAH1B3 inh 44.9, PAFAH1B2 inh 32.2 | pPAFAH confirm 68.6
O=C(Oc1ccnc2cc(Cl)ccc12)N1CCOCC1	pPAFAH FP inh 39.6 | pPAFAH confirm 37.2
O=C(CNC(=O)c1nc[nH]c1C(=O)NCc1ccccc1)OCc1ccccc1	pPAFAH FP inh 34.9 | pPAFAH confirm inactive
Cc1ccc(N2C(=O)CC(Cc3cc(C)cc(C)c3)C2=O)cc1 (stereo unspecified)	pPAFAH FP inh 49.9 | pPAFAH confirm inactive
O=C1CCCC(O)=C1N=Nc1c(Cl)cc(C(F)(F)F)cc1Cl	pPAFAH FP inh 39.3, PAFAH2 inh 64.4, PAFAH1B3 inh 36.8, PAFAH1B2 inh 35.2 | pPAFAH confirm inactive
COC(=O)c1sccc1NS(=O)(=O)c1ccccc1	none
CCC(CO)NCc1ccc(OCC(=O)Nc2cccc(C(F)(F)F)c2)c(OC)c1 (stereo unspecified)	none
CCOC(=O)N1CCN(S(=O)(=O)c2ccc(F)c(C(=O)Nc3ccc(C(C)C)cc3)c2)CC1	none
Oc1ccc(-c2csc(Nc3cccc4ccccc34)n2)cc1O	pPAFAH FP inh 72.4 | pPAFAH confirm 66.2
CC1CC(C)CN(S(=O)(=O)c2ccc(C(=O)OCC(=O)NCCN3C(=O)CSC3=O)cc2)C1 (stereo unspecified)	none
Nc1ncnc2c1c(-c1ccc(Oc3ccccc3)cc1)cn2C1CCCC1	pPAFAH FP inh 38.8 | pPAFAH confirm 38.5
C[C@H](CO)N1C[C@H](C)[C@@H](CN(C)C(=O)Nc2ccc(C(F)(F)F)cc2)Oc2ccc(NS(=O)(=O)c3ccc(F)cc3)cc2C1=O	pPAFAH FP inh 60.7 (no result: LYPLA2 inh, LYPLA1 inh) | pPAFAH confirm 59.0
N=C1/C(=C\c2ccc(OC(=O)c3ccccc3Cl)cc2)C(=O)N=C2SC(N3CCOCC3)=NN12	pPAFAH FP inh 36.2 | pPAFAH confirm 32.9
O=C(Nc1ccc(-n2ccnc2P(=O)(O)c2ccccc2)cc1)c1ccccc1Cl	none
O=C(O)CCc1ccc(-c2ccc(Cl)cc2)n1Cc1ccco1	pPAFAH FP inh 34.9 | pPAFAH confirm inactive
Cc1cccc(Nc2nc(-c3ccc(O)c(O)c3)cs2)n1	pPAFAH FP inh 50.8 | pPAFAH confirm 28.2
CC(=O)c1ccc(-n2cc(-c3ccc(C(C)(C)C)cc3)[n+]3c2SCCC3)cc1	none
C[C@H](CO)N1C[C@H](C)[C@@H](CN(C)C(=O)Nc2ccc(C(F)(F)F)cc2)Oc2ccc(NS(=O)(=O)c3ccccc3)cc2C1=O	pPAFAH FP inh 76.4 (no result: LYPLA2 inh, LYPLA1 inh) | pPAFAH confirm 68.4
Cc1oc(-c2ccc(Cl)cc2)cc1-c1nn2c(-c3ccoc3C)nnc2s1	pPAFAH FP inh 53.2 | pPAFAH confirm 43.4
CCn1c(SCC(=O)c2ccc(O)c(O)c2)nnc1-c1ccc(C)cc1	pPAFAH FP inh 43.1, PAFAH2 inh 44.6 | pPAFAH confirm 71.8
Cc1cc(=O)[nH]c(Nc2cccc(F)c2)n1	none
COc1ccc(CCN2C(=O)C(O)=C(C(C)=O)C2c2ccccc2OC)cc1OC (stereo unspecified)	none
COc1ccccc1OCc1ccc(C(=O)OCC2CCCO2)o1 (stereo unspecified)	none
COc1cccc(NC(=O)CC(=O)c2ccc([N+](=O)[O-])cc2)c1	none
CC12CC(NC(=O)N1CCc1ccccc1)c1ccccc1O2 (stereo unspecified)	none
O=C(O)c1cccc2c(-c3ccccc3)c(-c3ccccc3)[nH]c12	pPAFAH FP inh 52.2, PAFAH1B2 inh 48.1 | pPAFAH confirm 46.4
COc1ccc(-c2csc(NC(=O)c3ccccc3NS(=O)(=O)c3ccc(F)c(F)c3)n2)cc1	pPAFAH FP inh 50.0 | pPAFAH confirm 38.9
C[C@H]1COC(=O)[C@H](Cc2ccc(F)cc2)CC/C=C/C[C@@H](CC(=O)N[C@@H](CO)Cc2ccccc2)C(=O)N1	none (no result: LYPLA2 inh, LYPLA1 inh)
CC(C(=O)O)N1C(=O)/C(=C/C=C/c2ccco2)SC1=S (stereo unspecified)	pPAFAH FP inh 75.7, PAFAH2 inh 49.6, PAFAH1B3 inh 25.8 | pPAFAH confirm 46.1
CCCCOC(=O)N1CCOCCOCCN(C(=O)OCCCC)CCOCCOCC1	pPAFAH FP inh 35.1 | pPAFAH confirm 26.1
CCN(CC)CCCn1c2c(c(SCC(=O)Nc3cccc(C)c3C)nc1=O)CCC2	none
Cc1ccc(NC(=O)CSc2nnc(NC(=O)c3ccc(S(=O)(=O)N4CCOCC4)cc3)s2)cc1	none
O=C1/C(=C/c2ccco2)SC(=S)N1C1CCS(=O)(=O)C1 (stereo unspecified)	pPAFAH FP inh 57.3 | pPAFAH confirm inactive
CCOC(=O)N1CCN(C(=O)CN2C(=O)NC(c3ccccc3)(c3ccccc3)C2=O)CC1	none
CN(C)/C=N/NC(=O)c1ccccc1	none
CCOC(=O)CSc1nnc2c(n1)C1(C)CCC2C1(C)C (stereo unspecified)	none
Cc1nc2c(C(=O)NCc3ccccc3)c[nH]n2c(=O)c1Cl	none
Cc1ccccc1NC(=O)CSc1nc(O)cc(=O)n1C	none
COc1ccc2c(c1)cc(C(=O)N/N=C/c1c(O)c(C(=O)O)cc3ccccc13)n2C	pPAFAH FP inh 58.7, PAFAH2 inh 39.1, PAFAH1B3 inh 28.5 | pPAFAH confirm 84.3
CCN(CC)S(=O)(=O)c1ccc(C(=O)OCC(=O)NC2CCCC2)cc1	none
COc1cccc(OCc2cc(/C=N/Nc3ccc(C(=O)O)cc3)ccc2OC)c1	pPAFAH FP inh 39.1 | pPAFAH confirm 64.8
O=C(OCC(=O)N1CCCc2ccccc21)c1cc(S(=O)(=O)N2CCOCC2)ccc1F	none
COc1cc(C(=O)NCCC2=CCCCC2)ccc1OC1CCN(C(C)=O)CC1	none
CC(=O)N1CCN(S(=O)(=O)c2cccc(C(=O)Nc3ccc4c(c3)CCC4)c2)CC1	none
COc1ccccc1-n1c(SCC(=O)Nc2ccccc2C)nc(O)cc1=O	pPAFAH FP inh 81.1 | pPAFAH confirm inactive
CN(Cc1ccccc1)C(=O)c1nc2ccccn2c1CNCCCOc1cccnc1	none
Cc1ccc(CN2C(=O)CSC2c2ccccc2F)cc1 (stereo unspecified)	none
